The source of these data is PubChem BioAssay (EPA / NIEHS).

Records with an inconclusive call do not appear. Active and inactive are the calls of the source. How the source made its calls, unless noted: active means hit-call score of the fitted dose curve at least 0.9, where 1 is the maximum; inactive means score below 0.9.

The nature of assay [1]: CCTE_Shafer_MEA_dev_firing_rate_mean: CCTE's Neural Network Formation Assay for Mean Firing Rate, Shafer Lab (AID 2284031). The essentials: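 Read-out: spike count/recording length, averaged over active electrodes, then AUC across days 5, 7, 9, 12. Rat cortical cultures on MEA; continuous 12-day exposure, media and treatment renewed DIV 5, 9; DMSO baseline.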
Assay [2] in a line: CCTE_Shafer_MEA_dev_per_burst_spike_percent: CCTE's Neural Network Formation Assay for Percent of Spikes in a Burst, Shafer Lab (AID 2284032). The essentials:
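Value is trapezoidal AUC over recordings on days 5, 7, 9 and 12 of the well-mean fraction of spikes falling in single-electrode bursts; rat cortical cultures exposed continuously from plating, treatment renewed DIV 5 and 9, fitted downward against DMSO.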

A short description of assay [3]: CCTE_Shafer_MEA_dev_active_electrodes_number: CCTE's Neural Network Formation Assay for Number of Active Electrodes, Shafer Lab (AID 2284040; active means hit-call score of the fitted dose curve at least 0.9, where 1 is the maximum;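 on AC50: potency for loss of active electrodes versus DMSO so lower counts are hits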). The essentials:
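Developing rat cortical networks on MEAs, exposed DIV 0–12. Value is the AUC of active-electrode counts (≥5 spikes/min) from days 5, 7, 9, 12, relative to DMSO.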

A short description of assay [4]: CCTE_Shafer_MEA_dev_burst_rate: CCTE's Neural Network Formation Assay for Burst Rate, Shafer Lab (AID 2284042). The essentials:
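Cells plated, treated day 0; recorded DIV 5, 7, 9, 12; fed and re-treated DIV 5, 9. Endpoint: bursts per recording time, active-electrode well mean, trapezoidal AUC, fitted in decreasing direction against DMSO baseline.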

A short description of assay [5]: CCTE_Shafer_MEA_dev_per_burst_interspike_interval: CCTE's Neural Network Formation Assay for Burst Interspike Interval, Shafer Lab (AID 2284044). The essentials:
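Rat cortical primary cultures, 16 electrodes/well; compound from plating, renewed with full media change DIV 5 and 9. Spikes via adaptive detector; per-burst ISI well-mean over active bursting electrodes; AUC of DIV 5/7/9/12 recordings; loss-direction fit vs DMSO.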

The nature of assay [6]: CCTE_Shafer_MEA_dev_burst_duration_mean: CCTE's Neural Network Formation Assay for Mean Burst Duration, Shafer Lab (AID 2284045). The essentials:
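Network-formation assay in primary rat cortical neurons; treatment spans twelve days of development. Mean burst duration per well is integrated by trapezoidal AUC and fitted in the loss-of-signal direction against DMSO baseline.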

The nature of assay [7]: CCTE_Shafer_MEA_dev_interburst_interval_mean: CCTE's Neural Network Formation Assay for Mean Interburst Interval, Shafer Lab (AID 2284046).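 Further: curve fitted for decrease in interburst interval relative to DMSO.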 The essentials: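 Developing rat cortical networks on 48-well MEAs receive compound from the day of plating. Burst intervals from each active electrode are averaged per well, and AUC over the recording days is fitted in the negative direction against DMSO.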

Assay [8] in a line: CCTE_Shafer_MEA_dev_inter_network_spike_interval_mean: CCTE's Neural Network Formation Assay for Mean Inter-network Spike Interval, Shafer Lab (AID 2284047). The essentials:
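Rat cortical cultures, 1.5 x 10^5 cells/well on 48-well MEA plates; continuous exposure days 0–12, medium and compound refreshed DIV 5, 9. Mean time between consecutive network-spike peaks; AUC across DIV 5/7/9/12; DMSO baseline, negative fitting direction.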

A short description of assay [9]: CCTE_Shafer_MEA_dev_network_spike_number: CCTE's Neural Network Formation Assay for Number of Network Spikes, Shafer Lab (AID 2284048).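 Further: synchronized bursts across electrodes counted on days 5 7 9 12 and integrated as AUC.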 The essentials:
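Extracellular recordings from 16-electrode wells track network formation in rat cortical cultures under continuous treatment from plating. The endpoint is network spike number, expressed as AUC across DIV 5–12 relative to DMSO vehicle.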

Assay [10] in a line: CCTE_Shafer_MEA_dev_network_spike_peak: CCTE's Neural Network Formation Assay for Mean Number of Electrodes in Network Spike, Shafer Lab (AID 2284049). The essentials:
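Continuous 12-day exposure of rat cortical cultures, starting at plating, on MEA plates. Endpoint: electrodes participating in network-spike peaks, AUC across DIV 5–12, DMSO as negative control.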

The nature of assay [11]: CCTE_Shafer_MEA_dev_spike_duration_mean: CCTE's Neural Network Formation Assay for Mean Spike Duration, Shafer Lab (AID 2284051).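 Further: mean network spike duration pooled as area under curve over DIV 5 to 12 recordings.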 The essentials:
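Readout is the average length of network spikes, clustered firing across electrodes, summed over DIV 5, 7, 9 and 12 as area under the curve. Neurons from rat cortex developed networks on MEA plates under continuous 12-day exposure.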

A short description of assay [12]: CCTE_Shafer_MEA_dev_network_spike_duration_std: CCTE's Neural Network Formation Assay for Standard Deviation of Network Spike Duration, Shafer Lab (AID 2284052).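 Further: hits are decreases in network spike duration SD versus DMSO vehicle.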 The essentials: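 Read-out is the trapezoidal area-under-the-curve across recordings made on days 5, 7, 9 and 12, fitted in the negative direction against DMSO baseline. Neurons were primary rat cortical cells treated from day 0, with treatment renewed at each feed.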

A short description of assay [13]: CCTE_Shafer_MEA_dev_per_network_spike_spike_number_mean: CCTE's Neural Network Formation Assay for Mean Number of Spikes in a Network Spike, Shafer Lab (AID 2284053). The essentials:
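Continuous twelve-day exposure of developing rat cortical networks grown over 16 microelectrodes per well; spontaneous firing is captured at four time points, and the per-network-spike spike number is integrated over development by trapezoidal AUC.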

Assay [14] deals with Estrogen receptor (Homo sapiens) (UniProt P03372). The experiment in a line: CCTE_Deisenroth_AIME_384WELL_LUC_Active: CCTE's 384-well Estrogen Receptor Transactivation Assay with AIME metabolic competence (ERTA luciferase; metabolism positive), Deisenroth Lab (AID 2284030; active means hit-call score of the fitted dose curve at least 0.9, where 1 is the maximum). The essentials:
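Test chemicals (10-point series, 0.002 - 200 uM) were preincubated 2 hours with alginate-immobilized phenobarbital/beta-naphthoflavone-induced male Sprague Dawley rat liver S9; conditioned medium then went onto VM7Luc4E2 breast cells for 24 hour. Luciferase gain-of-signal fitted relative to 17beta-estradiol.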

Assay [15] in a line: CCTE_Deisenroth_AIME_384WELL_CTox_Active: Cytotoxicity Assessment (CTOX) in CCTE's 384-well Estrogen Receptor Transactivation Assay with AIME metabolic competence (metabolism positive), Deisenroth Lab (AID 2284037; active means hit-call score of the fitted dose curve at least 0.9, where 1 is the maximum;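 further: chemicals first conditioned 2 h by alginate-bound induced rat liver S9 before cells; activity means signal loss indicating cell death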). The essentials:
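VM7Luc4E2 breast cells received medium pre-incubated 2 h with chemical over alginate microspheres holding induced male Sprague Dawley rat liver S9; viability read 24 h later by protease-substrate fluorescence. Loss of signal, bidirectional fit, 0.002–200 uM.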

Assay [16] concerns the target Estrogen receptor (Homo sapiens) (UniProt P03372). The experiment in a line: CCTE_Deisenroth_AIME_384WELL_LUC_Shift: CCTE's 384-well Estrogen Receptor Transactivation Assay with AIME metabolic competence data shift (ERTA luciferase; difference in metabolism positive and negative), Deisenroth Lab (AID 2284041).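 Further: shift is response with S9 minus without S9 so positive means metabolism raised ER signal.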 The essentials:
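Here, parent compounds undergo 2 h phase I metabolism by PB/BNF-induced rat S9 before 24 h transactivation in VM7Luc4E2 cells; the curve models S9-positive minus S9-negative response over a 10-point series.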

Assay [17] has the same target. Put plainly: CCTE_Deisenroth_AIME_384WELL_LUC_Inactive: CCTE's 384-well Estrogen Receptor Transactivation Assay without AIME metabolic competence (ERTA luciferase; metabolism negative), Deisenroth Lab (AID 2284038; active means hit-call score of the fitted dose curve at least 0.9, where 1 is the maximum;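 further: hits raise estrogen receptor luciferase signal so potencies reflect agonists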). The essentials: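 Metabolism-negative mode: AIME lids stamped in alginate-water, no hepatic S9. 2 h chemical incubation → medium onto VM7Luc4E2 ERTA, 24 h. Readout luciferase luminescence; gain-of-signal fit vs 17beta-estradiol. Conc. 0.002 - 200 uM.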

A further assay has as its system DIO2 (gene 1734). The experiment in a line: CCTE_GLTED_hDIO2: CCTE's human Deiodinase 2 (DIO2) Inhibition Assay, Great Lakes Toxicology and Ecology Division (GLTED) Lab (AID 2284050; active means hit-call score of the fitted dose curve at least 0.9, where 1 is the maximum). The essentials: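 Readout: absorbance from Sandell-Kolthoff detection of free iodide released by human DIO2 during a 3 h incubation with chemical. Cell-free format, n=3; activity fitted relative to DMSO negative control.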

Chain of Estrogen receptor (Homo sapiens) (P03372 whole entry, looked up): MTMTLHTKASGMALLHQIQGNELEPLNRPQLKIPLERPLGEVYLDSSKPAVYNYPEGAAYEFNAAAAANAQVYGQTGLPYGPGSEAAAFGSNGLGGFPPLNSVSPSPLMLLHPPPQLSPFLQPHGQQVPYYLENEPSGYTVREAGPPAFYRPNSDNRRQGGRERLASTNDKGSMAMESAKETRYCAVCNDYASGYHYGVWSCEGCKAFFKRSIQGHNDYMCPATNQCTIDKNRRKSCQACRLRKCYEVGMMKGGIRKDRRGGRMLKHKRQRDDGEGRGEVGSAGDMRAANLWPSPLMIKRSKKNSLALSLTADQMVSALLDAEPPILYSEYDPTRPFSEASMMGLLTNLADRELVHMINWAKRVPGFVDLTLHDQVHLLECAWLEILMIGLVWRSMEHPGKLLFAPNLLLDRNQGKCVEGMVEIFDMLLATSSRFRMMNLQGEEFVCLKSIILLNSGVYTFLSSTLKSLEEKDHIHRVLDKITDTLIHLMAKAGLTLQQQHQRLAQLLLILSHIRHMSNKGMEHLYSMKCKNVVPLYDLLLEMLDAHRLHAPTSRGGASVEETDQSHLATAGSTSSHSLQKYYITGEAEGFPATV

In the case of `COCCO`, the molecule was classed as inactive in assay [1], in [2], in [3], in [4], in assay [5] and in assay [6]. The molecule was classed as inactive in [7], in assay [8], in [9], in [10], in assay [11] and in assay [12]. For the same molecule, the molecule was called inactive in [13].

`N#CSCSc1nc2ccccc2s1`: the result in assay [14], in assay [15] and in assay [16] was inactive.

For the molecule `CCSC(=O)N(CC(C)C)CC(C)C`, the molecule was called inactive in assay [14], in assay [15], in [17] and in assay [16].

The AC50 is the concentration at which the activity in the assay is half-maximal. For `CCCCC(CC)CN1C(=O)C2C3C=CC(C3)C2C1=O` (configuration not stated), the call in assay [1], in assay [2], in assay [4], in assay [5], in [6] and in assay [7] was inactive. Also, the molecule was classed as inactive in assay [8], in assay [9], in assay [10], in [11], in [12] and in assay [13]. Further, the AC50 in [3] is 4.74 µM (active).

As for `O=C(c1ccc(O)cc1O)c1ccc(O)cc1O`, the AC50 in assay [14] was 6.67 µM (active); in [17], 6.69 µM (active). The result in assay [15] and in assay [16] was inactive.

In the case of `O=C(O)c1ccccc1`, the result in assay [14], in assay [1], in assay [2], in assay [15], in assay [17] and in [3] was inactive. The outcome in assay [16], in assay [4], in assay [5], in assay [6], in assay [7] and in assay [8] was inactive. Besides, the outcome in assay [9], in [10], in assay [11], in [12] and in assay [13] was inactive.

For the molecule `OB(O)O`, the molecule was classed as inactive in [1], in [2], in assay [3], in assay [4], in assay [5] and in [6]. Further, the molecule was called inactive in assay [7], in [8], in assay [9], in assay [10], in assay [11] and in assay [12]. For the same molecule, the molecule was called inactive in assay [13].

Turning to `CCOC(=O)COc1cc(-n2ncc(C(F)(F)F)c(C)c2=O)c(F)cc1Cl`, the molecule was classed as inactive in assay [14], in assay [15], in assay [17] and in assay [16].

On to `CCOC(=O)C(C)Oc1ccc(Oc2nc3ccc(Cl)cc3o2)cc1` (configuration not stated), for which the AC50 in the assay on DIO2 (gene 1734) was 44.6 µM (active).
